# High-throughput results: PubChem BioAssay, National Center for Advancing Translational Sciences (NCATS)
# TDP1 cell CPT = qHTS for Inhibitors of human tyrosyl-DNA phosphodiesterase 1 (TDP1): qHTS in cells in presence of CPT. chicken DT40 Tdp1-/-;hTDP1 cells + 20 nM CPT, ATP luminescence, 48 h. Potency, µM (highest dose often 46.2 µM), without a hit: at the highest dose activity change, negative = growth inhibition, actives largely listed as inhibitors. actives 12% (n = 420,000). AID 686979, 2013; also: potency is read from the fitted curve at half-maximal effect; % is scaled to controls: 0 for no effect and ±100 for the full control effect; nearly all actives have a fitted effect of over 55% in size
#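 Chicken DT40 Tdp1-/- cells complemented with human TDP1, 400 cells/well, exposed to compounds plus 20 nM camptothecin for at least 48 h at 37 C; viability read as ATP content by CellTiter-Glo luminescence.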
# TDP1 inh = qHTS Assay for Inhibitors of Tyrosyl-DNA Phosphodiesterase (TDP1) | Tyrosyl-DNA phosphodiesterase 1 (Homo sapiens), Q9NUW8 | recombinant TDP1, AlphaScreen DNA substrate cleavage | Potency, µM (titrated, usually from 130 µM), inactives show at the top dose activity change, negative = inhibition, hits mostly inhibitors | actives 0.28% (n = 350,000) | AID 485290, 2010; also: potency is read from the fitted curve at half-maximal effect; % is scaled to controls: 0 for no effect and ±100 for the full control effect; nearly all actives have a fitted effect of over 40% in size
# Target sequence (Q9NUW8 whole entry, looked up): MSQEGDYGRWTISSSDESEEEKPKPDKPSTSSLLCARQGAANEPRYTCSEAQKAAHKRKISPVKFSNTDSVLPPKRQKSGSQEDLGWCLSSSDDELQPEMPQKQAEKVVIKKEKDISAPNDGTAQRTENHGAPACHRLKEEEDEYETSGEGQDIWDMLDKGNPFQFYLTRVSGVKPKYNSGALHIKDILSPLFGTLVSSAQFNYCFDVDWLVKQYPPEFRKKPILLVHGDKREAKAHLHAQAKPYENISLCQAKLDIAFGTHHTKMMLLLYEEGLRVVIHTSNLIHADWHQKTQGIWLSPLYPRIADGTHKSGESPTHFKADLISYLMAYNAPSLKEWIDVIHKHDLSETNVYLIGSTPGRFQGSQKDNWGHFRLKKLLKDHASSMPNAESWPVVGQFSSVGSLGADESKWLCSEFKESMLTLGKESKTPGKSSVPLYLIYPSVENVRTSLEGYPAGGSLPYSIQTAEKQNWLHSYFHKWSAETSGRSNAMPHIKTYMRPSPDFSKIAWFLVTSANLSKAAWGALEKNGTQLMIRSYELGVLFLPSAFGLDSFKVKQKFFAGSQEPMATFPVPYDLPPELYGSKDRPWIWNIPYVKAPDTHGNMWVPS
#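 Here, a 5' biotin and 3' phosphotyrosine-FITC DNA oligonucleotide reports Tdp1 activity: intact substrate bridges AlphaScreen beads, while cleavage leaves a 3' phosphate and drops signal. All incubations at room temperature.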
# TGFb inhibitor = qHTS for Inhibitors of TGF-b; HepG2 CAGA-GFP TGF-b/SMAD3 reporter, GFP fluorescence, 18 h; TGF-beta stimulated, 500 pg/mL final; Potency, µM (series often up to 46.1 µM), for inactives: at the top dose activity, negative = inhibition, actives largely listed as inhibitors; actives 1.2% (n = 410,000); AID 588855, 2011; also: potency is read from the fitted curve at half-maximal effect; % is scaled to controls: 0 for no effect and ±100 for the full control effect; nearly all actives have a fitted effect of over 65% in size
#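 HEPG2 CAGA-GFP, 1000 cells/well; 2 h settle, 37 C; cpd via pin tool; TGF-b 500 pg/mL final; 18 h, 37 C; GFP imaging ex488/em500-530; %Activity normalised to -TGF-b and +DMSO controls; CRC fit, curve class.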
# DT40 TDP1 no CPT = qHTS for Inhibitors of human tyrosyl-DNA phosphodiesterase 1 (TDP1): qHTS in cells in absence of CPT | Potency, µM (doses to about 46.2 µM), without a hit: top-dose activity change, negative = growth inhibition, hits mostly inhibitors | AID 686978, 2013 | actives 15% (n = 420,000) | DT40 Tdp1-/- hTDP1 cells, no CPT, ATP luminescence, 48 h; also: potency is read from the fitted curve at half-maximal effect; % is scaled to controls: 0 for no effect and ±100 for the full control effect; nearly all actives have a fitted effect of over 55% in size
#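 DT40 Tdp1-/-;hTDP1 cells, no CPT (DMSO vehicle only), 400 cells/well; compounds pin-transferred; ≥48 hr, 37 °C; CellTiter-Glo 30 min RT dark, luminescence read.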
# HepG2 tox = qHTS for Inhibitors of TGF-b: Cytotox Counterscreen. HepG2 CAGA-GFP viability, ATP luminescence, 18 h. Potency, µM (top dose mostly 46.1 µM), without a hit: at the highest dose activity change, negative = cytotoxicity, usual class: cytotoxic. actives 0.76% (n = 410,000); also: potency is read from the fitted curve at half-maximal effect
#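 CellTiter-Glo luminescence gave cytotoxicity after 18 hours at 37 degrees C. The cells were HepG2 CAGA-GFP in 1% FBS DMEM, stimulated with 500 pg/mL TGF-beta after compound addition. %Activity was normalised to no-cell wells (complete cell-killing) and DMSO (no toxicity), and curves were fitted and classified.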
# IL-1B inflam inh = qHTS for Inhibitors of Inflammasome Signaling: IL-1-beta AlphaLISA Primary Screen; THP-1 LPS/ATP IL-1B secretion, AlphaLISA, 16 h; active compounds read low; actives 4.7% (n = 360,000); activity change, % at 57.5 µM; in the data active = activity change below about -50%; inconclusive = mostly about -30% to -49%; also: % is scaled to controls: 0 for no effect and ±100 for the full control effect
#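 THP-1 cells pretreated 1 hr with compounds (up to 57.5 uM final), then stimulated with LPS (250 ng/mL final) plus ATP (1.25 mM final); secreted IL-1B measured by AlphaLISA after 16 hr, decreased signal indicating inhibition.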
# * = called active by the depositor; ? = inconclusive; nt = not tested or not shown; [ ] = another dose, or the depositor's remark. This is a sample that favours compounds with a hit; in the whole collection about 18% have one here. Unless noted, calls follow the shape of the dose curve; as a rule, active = well fitted curve in the direction sought with a large enough effect; inconclusive = small, poorly fitted or top-dose-only effect, or another doubt; inactive = no such curve, though single readings can be large; an effect the other way counts as inactive or inconclusive.
SMILES,TDP1 cell CPT,TDP1 inh,TGFb inhibitor,DT40 TDP1 no CPT,HepG2 tox,IL-1B inflam inh
CCC(C)NC(=O)c1cccc(C)c1 (configuration not stated),4%,3%,3%,1%,-5%,3
CCCC1NC(=O)c2cc3ccccc3cc2-n2c1nc1cc(Cl)ccc1c2=O (configuration not stated),?,nt,-1%,?,2%,22
O=C(O)CCn1c(SCCc2ccccc2)nc2ccccc21,2%,nt,5%,-13%,1%,14
CCOc1cccc2sc(N(CCN(C)C)C(=O)CCS(=O)(=O)c3ccccc3)nc12,?,nt,12%,-4%,3%,-19
COc1cccc(NC(=O)CSc2nnc3scc(-c4ccc(Cl)cc4)n23)c1,?,nt,3%,18µM*,-3%,nt
O=S1(=O)CC(N2CCC(c3ccccc3)CC2)CN1Cc1ccccc1 (configuration not stated),?,nt,-26%,?,-16%,-1
Cc1[nH]n(-c2ccccc2)c(=O)c1C(c1ccc(O)c([N+](=O)[O-])c1)c1c(C)[nH]n(-c2ccccc2)c1=O,-2%,nt,-5%,-26%,2%,-1
C=CC[C@@H](Cc1ccc(F)cc1)C(=O)OC[C@H]1CCCN1C(=O)[C@@H](CC=C)CC(=O)N(CCO)Cc1ccccc1,15µM*,1%,?,13µM*,-25%,-56*
O=C(NCc1ccccc1F)C1CCN(Cc2cc3ccccc3n2Cc2cccc(Cl)c2)CC1,?,2%,-10%,23µM*,-25%,nt
O=C(c1cc(C2CC2)nn1-c1ccccc1)N1CCN(Cc2ccc(Cl)cc2)CC1,18µM*,2%,?,12µM*,-11%,-17
O=C(Nc1ccc(-c2csnn2)cc1)C(Cl)(Cl)Cl,16µM*,0%,20%,7.3µM*,55%,?
Cc1c(NS(=O)(=O)c2cc(C(=O)NCC3CCCO3)cc(Cl)c2Cl)c(=O)n(-c2ccccc2)n1C (configuration not stated),3%,nt,-10%,9%,-22%,4
COc1cc(OC)c(NC(=O)c2csc(C)c2)cc1Cl,?,-1%,-1%,-6%,6%,3
Cc1ccc(N(C(=O)c2csnn2)C(C(=O)NC2CCCCC2)c2cccnc2)cc1 (configuration not stated),16%,3%[0.0935 µM],-3%,-6%,-6%,16
Cc1ccc(CNC(=O)CN2Cc3ccccc3C2=O)cc1,2%,4%,2%,-13%,3%,nt
CSCCC(C(=O)NC(C)(C)C)n1c(-c2cccc(NC(C)=O)c2)nc2ccccc21 (configuration not stated),-11%,nt,nt,?,nt,22
Cc1cc(NC2CCCC2)n2nc(C)c(-c3ccccc3)c2n1,?,nt,-21%,?,-8%,-74*
C=CCc1cccc(/C=N/NC(=O)CCC(=O)Nc2ccc(C)cc2)c1O,15µM*,3%,-42%,10µM*,-39%,60
Clc1ccc(CNc2ncnc3[nH]ncc23)cc1Cl,-2%,nt,0%,?,-17%,-24
CC1(C(=O)Nc2cccc3ncccc23)CCN1C(=O)Cc1ccc(-c2ccccc2)cc1 (configuration not stated),23µM*,nt,12%,16µM*,-24%,-10
Nc1nc2nc(-c3ccccc3)cc(C(F)(F)F)c2s1,?,2%,?,?,-57%,-73*
O=C(COc1ccccc1)Nc1cccc(S(=O)(=O)N2CCCC2)c1,-18%,-1%,-3%,-27%,-1%,-2
Cc1cc(C)c(S(=O)(=O)ON2C(=O)c3ccccc3C2=O)cc1C,2.6µM*,0%,0%,3.3µM*,-2%,-61*
O=C(CN1CCC(NC(=O)Nc2ccccc2)CC1)Nc1ccc([N+](=O)[O-])cc1,?,4%,-2%,?,-3%,-15
